Screening results from PubChem.
AHR activator = AHR activators, primary screen, cell-based, luminescence, luciferase reporter, human; AHR-responsive luciferase reporter cells; activation, % at 5 µM; actives 2.5% (n = 320,000); in the data active = activation above about 47%;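 note: 0% = vehicle wells and 100% = reference agonist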
Target sequence (P35869 whole entry, looked up): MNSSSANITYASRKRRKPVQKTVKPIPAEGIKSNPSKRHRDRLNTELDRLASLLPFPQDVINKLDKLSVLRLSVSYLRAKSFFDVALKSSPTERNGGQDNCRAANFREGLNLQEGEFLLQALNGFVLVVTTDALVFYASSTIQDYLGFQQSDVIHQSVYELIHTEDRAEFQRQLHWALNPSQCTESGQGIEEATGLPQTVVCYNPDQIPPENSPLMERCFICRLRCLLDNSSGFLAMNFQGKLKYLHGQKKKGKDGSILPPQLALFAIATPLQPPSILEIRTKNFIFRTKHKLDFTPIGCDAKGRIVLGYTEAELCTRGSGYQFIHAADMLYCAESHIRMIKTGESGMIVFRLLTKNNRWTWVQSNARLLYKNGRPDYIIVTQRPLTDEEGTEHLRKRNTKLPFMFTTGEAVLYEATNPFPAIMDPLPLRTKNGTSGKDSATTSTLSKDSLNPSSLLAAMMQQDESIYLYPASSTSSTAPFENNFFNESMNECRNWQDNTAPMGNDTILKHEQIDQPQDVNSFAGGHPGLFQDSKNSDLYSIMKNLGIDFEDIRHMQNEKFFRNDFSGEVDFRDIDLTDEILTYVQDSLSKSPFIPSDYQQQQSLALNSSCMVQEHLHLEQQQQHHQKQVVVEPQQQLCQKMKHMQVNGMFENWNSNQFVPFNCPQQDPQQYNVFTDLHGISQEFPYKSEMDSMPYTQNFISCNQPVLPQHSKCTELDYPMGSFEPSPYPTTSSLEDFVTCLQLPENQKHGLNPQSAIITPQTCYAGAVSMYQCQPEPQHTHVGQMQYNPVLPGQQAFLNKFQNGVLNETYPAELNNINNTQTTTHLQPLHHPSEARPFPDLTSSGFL
A3A deaminase = APOBEC3A ssDNA deaminase inhibitors, primary screen, selectivity assay for APOBEC3G inhibitor project, biochemical, FAM/TAMRA oligo cleavage fluorescence | actives 0.41% (n = 330,000) | recombinant A3A, FAM/TAMRA ssDNA deamination fluorescence | inhibition, % at 20 µM;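 active = at least 40% inhibition at 20 µM here, with at most 30% in a related deaminase screen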;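 note: plate controls were A3A with DMSO for no effect and wells lacking A3A enzyme for full effect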
NTR1 ag = agonists of human NTR1, primary screen, imaging, U2OS cells, beta-arrestin-GFP, high content; Neurotensin receptor type 1 (Homo sapiens), P30989; NTR1-U2OS beta-arrestin-GFP spot imaging, agonist mode; activation, % at 20 µM; actives 0.17% (n = 330,000); AID 493036, 2011;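 active = activation at or above 40% of the spot to cytoplasm intensity ratio, with at least 20 cells analyzed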;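 note: 0% = DMSO without peptide and 100% = 100 nM NTR1 peptide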
A3G deaminase = APOBEC3G DNA deaminase inhibitors, primary screen, biochemical, fluorescence, single-stranded DNA substrate, uHTS. DNA dC->dU-editing enzyme APOBEC-3G (Homo sapiens), Q9HC16. recombinant A3G, ssDNA deamination FAM/TAMRA fluorescence. inhibition, % at 20 µM. actives 0.28% (n = 330,000). AID 493012, 2011;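 active = inhibition of at least 40% at 20 µM, with no more than 30% in the related APOBEC3A deaminase screen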;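 note: plate controls were DMSO wells with A3G for no effect and wells lacking A3G enzyme for full effect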
* = called active by the depositor; . = not tested or not shown. In the library only some 3.2% were active in any assay of this set; here they are far more common.

SMILES	AHR activator	A3A deaminase	NTR1 ag	A3G deaminase
O=C(CNCC(=O)Nc1ccc(F)c(F)c1F)Nc1ccc(F)c(F)c1F	0.4	-2.8	-1.8	-5.1
CC(=O)Cn1nnc2sc(-c3ccccc3)cc2c1=O	16.4	-0.1	2.3	-6.9
COc1cc2ccccc2cc1C(=O)Nc1ccccc1Cl	52.9*	-0.9	14.9	-0.2
C=CCc1c(C)nc(C)nc1N/N=C/c1ccc(F)cc1	77.0*	-4.2	0.5	-7.0
CC(=O)Nc1ccc(-c2csc(Nc3cc(C)ccn3)n2)cc1	-2.3	-0.6	10.6	-1.7
COc1cccc(C(=O)Nc2ccc(C3CC3(Cl)Cl)cc2)c1 (stereo not drawn)	73.2*	-3.4	2.4	-4.6
CC1CN=C(NC(=O)c2cccc([N+](=O)[O-])c2)S1 (stereo not drawn)	-0.6	-5.5	1.0	-6.2
COc1ccc(OC)c(C(C[N+](=O)[O-])c2c(C)cc3ccccn23)c1 (stereo not drawn)	2.0	-1.7	50.4*	1.9
COc1ccccc1C(=O)Nc1nnc(-c2ccc3c(c2)CCCC3)o1	51.7*	-2.5	5.0	-5.2
CC(=O)Nc1ccc(S(=O)(=O)NCc2nc(-c3cccc(C)c3)no2)cc1	4.8	-4.0	0.8	-6.6
CCOC(=O)c1[nH]c(C)c(C(=O)OCc2ccc(C)cc2)c1C	6.7	-1.5	-0.2	-5.6
Nc1ncnc2c1cnn2C1CCCCC1	2.7	0.4	-1.7	-0.4
CN1/C(=C\C(=O)COc2ccc3c(c2)OCO3)C(C)(C)c2ccccc21	56.3*	1.3	0.3	0.5
Cc1ccc(N(CC(=O)NN=C2CCN(C)CC2)S(=O)(=O)c2ccc(C)cc2)cc1	2.2	-2.6	3.0	-8.9
COc1ccccc1/C=C/C(=O)N1CCN(S(=O)(=O)c2cccs2)CC1	3.8	-2.9	1.5	-7.2
Cc1nn(C)cc1/C=N/NC(=S)Nc1ccc(Cl)cc1Cl	27.1	5.2	2.4	-5.1
CC(=O)NS(=O)(=O)c1ccc(NC(=O)[C@@H]2CCCN2S(=O)(=O)c2ccc(Cl)cc2)cc1	0.2	-3.5	0.2	-8.4
CC(=O)n1c2c(c3ccccc31)OC(N)=C(C#N)C2c1cccc(Cl)c1Cl (stereo not drawn)	48.5*	-3.5	11.1	-7.6
CN(C)c1c2ccccc2nc2c(F)c(F)c(F)c(F)c12	6.8	-5.3	7.6	-7.2
C/C(=N\NC(=O)c1ccccc1C)c1cccnc1	32.8	-6.9	0.6	-5.3
COc1cccc(/C=N/Nc2nc3ccccc3[nH]2)c1OC	0.2	1.7	-1.1	-4.7
c1ccc(-c2nc(NCCCn3ccnc3)c3oc4ccccc4c3n2)cc1	82.3*	0.8	7.3	-0.8
Cc1ccc(-c2ccc(/C=C3\SC(N4CCOCC4)=NC3=O)o2)cc1	54.4*	2.8	1.6	-3.5
Cc1ccc(Nc2nc(-c3sc(NC(=O)c4ccco4)nc3C)cs2)cc1	58.0*	2.1	6.2	-4.4
O=C(C(=O)N1CCCc2ccccc21)c1c[nH]c2ccccc12	50.5*	2.5	1.7	0.3
SMILES	AHR activator	A3A deaminase	NTR1 ag	A3G deaminase
Cc1onc(-c2c(F)cccc2Cl)c1C(=O)Nc1nc2ccccc2[nH]1	48.4*	-3.1	0.6	-5.5
Cc1cccc(NS(=O)(=O)c2ccc(C)c(C(=O)NCc3ccncc3)c2)c1	0.1	1.7	-0.4	-2.3
COc1ccc(/C(C)=N/Nc2nc3ccccc3nc2C)cc1	11.3	4.2	1.7	-2.7
O=C(Nc1ccc(Cl)cc1)Nc1ccccc1Sc1ncc([N+](=O)[O-])s1	66.2*	1.2	5.3	-2.2
O=C(N/N=C/c1ccc[nH]1)c1cc(-c2ccc(Cl)cc2)nc2ccccc12	48.5*	0.4	5.2	-6.7
CC(CCc1ccccc1)NC(=O)COC(=O)C(CCC(N)=O)NC(=O)c1ccc(F)cc1 (stereo not drawn)	-0.3	-2.6	-0.7	-6.4
COc1ccc2c3n([n+]([O-])c2c1)CCN=C3c1cc(Cl)c(N)c(Cl)c1	69.3*	-1.3	-0.3	-6.3
Cc1ccc(C(=O)OCC(=O)NCc2cccs2)cc1S(=O)(=O)N1CCOCC1	0.3	11.6	-1.7	4.4
C=CCc1c(C)nc(-c2ccccc2)nc1N/N=C/c1ccncc1	61.4*	-1.0	5.3	-7.7
O=C(N/N=C1\SCC(=O)N1CCc1ccccc1)c1cccs1	51.1*	0.6	1.9	0.2
Cc1cc(-c2ccccc2)c2ccc(NC(=O)C(C)(C)C)nc2n1	32.1	-10.0	6.2	-8.6
COc1ccccc1/C=C/C(=O)c1cc(Br)ccc1OC(=O)c1ccco1	74.0*	-0.8	20.2	2.9
COc1ccccc1S(=O)(=O)Nc1cccc(-c2nnc3n2CCCCC3)c1	-2.2	-3.8	-1.0	-2.9
O=C(CCNC(=O)C1CCN(S(=O)(=O)c2ccc(F)cc2)CC1)Nc1ccccc1	-0.6	-3.7	0.2	1.6
CCOC(=O)c1sc(Nc2nc3cc4c(cc3s2)OCO4)cc1C	45.2	-0.5	11.3	-2.9
Cc1ccc(OCC(=O)N/N=C\c2cn(C)c3ccccc23)c([N+](=O)[O-])c1	24.4	-0.2	0.3	-0.2
CCOC(=O)c1ccc(S(=O)(=O)NCC(c2ccc(N(C)C)cc2)c2c[nH]c3ccccc23)cc1 (stereo not drawn)	9.7	-1.5	11.5	-11.3
CCOC(=O)N/N=C/c1cccc(Cl)c1Cl	29.7	1.8	2.0	-3.1
CN(C)c1ccc(C(CNS(=O)(=O)c2ccc(F)cc2)c2c[nH]c3ccccc23)cc1 (stereo not drawn)	57.0*	-7.9	2.5	-5.6
COc1ccc(/C=N/NC(=O)c2cccs2)c2ccccc12	52.7*	-3.8	14.6	-9.1
COc1ccc(CCNC(=O)C(=O)NCC2OCCN2S(=O)(=O)c2cccs2)cc1 (stereo not drawn)	0.1	-3.0	0.0	-8.5
Cc1ccc(-c2[nH]ncc2/C=N/n2c(COc3ccccc3C)nc3ccccc3c2=O)cc1	25.4	-2.7	5.1	-5.1
O=C(CCSc1nnc2scc(-c3ccccc3)n12)NCc1ccc2c(c1)OCO2	1.7	-2.6	0.7	-8.0
CCCN(Cc1ccccc1)C(=S)Nc1cccc(C)c1C	0.5	4.7	0.5	-2.1
COC(=O)Cc1cc(=O)n2c(nc3ccccc32)[nH]1	20.4	.	.	.
SMILES	AHR activator	A3A deaminase	NTR1 ag	A3G deaminase
O=C(CN1CCN(c2ccccn2)CC1)Nc1ccc([N+](=O)[O-])cc1C(=O)Nc1ccccc1F	47.8*	-2.1	12.4	-2.3
CCOC(=O)/C(=C\C=C1/Sc2ccccc2N1CC)C(C)=O	53.4*	.	.	.
COCc1cc(C)nc2sc(C(=O)OC(C)C)c(N)c12	72.3*	-5.5	3.8	-2.2
c1cc(Nc2ncnc3sccc23)cc(-c2nnc3n2CCCCC3)c1	49.5*	-1.7	-1.4	-2.4
COc1ccccc1N1CCN(C(=O)c2ccc(N(C)S(=O)(=O)c3ccccc3)cc2)CC1	3.9	-0.6	-0.2	-6.0
Cc1cc(C(=O)N/N=C/c2cccc(Cl)c2Cl)no1	47.1*	-4.9	-2.0	-4.4
O=[N+]([O-])CC(=Nc1ccc(Cl)cc1)N/N=C\c1oc(O)c2ccccc12	95.0*	0.8	2.1	0.0
Nc1cc(Cl)nc(N/N=C/c2ccc([N+](=O)[O-])cc2)n1	4.5	-0.3	0.4	-6.3
COc1ccc(/C=N/Nc2nc(C)cc(-c3ccccc3)n2)cc1OC	52.1*	-0.9	2.2	-4.0
